The supplement of paper PMC3545927
The other results are listed elsewhere or left out. The hit rate among all sequences tested is not known here.

Biological target: furin, P09958
Assay: furin cleavage Z-score vs untreated control; higher = more cleavage, active = 3.5 or more, inactive = 1 or less, 8 variable residues between constant flanks
In short: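 Furin-free reactions served as the baseline for the cleavage Z-score, which is the log read count lowess-adjusted and scaled by median absolute deviation. Counts came from released DNA, adapter-tagged by PCR and sequenced. Purified furin had cut 8-mer peptides fused to a cDNA oligonucleotide on magnetic beads during 7.5, 15 or 30 min at 1:10 enzyme:substrate.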
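Further: purified furin at 1:10 enzyme:substrate in 50 mM HEPES pH 7.5.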

Sequence of furin, P09958 (P09958 whole entry): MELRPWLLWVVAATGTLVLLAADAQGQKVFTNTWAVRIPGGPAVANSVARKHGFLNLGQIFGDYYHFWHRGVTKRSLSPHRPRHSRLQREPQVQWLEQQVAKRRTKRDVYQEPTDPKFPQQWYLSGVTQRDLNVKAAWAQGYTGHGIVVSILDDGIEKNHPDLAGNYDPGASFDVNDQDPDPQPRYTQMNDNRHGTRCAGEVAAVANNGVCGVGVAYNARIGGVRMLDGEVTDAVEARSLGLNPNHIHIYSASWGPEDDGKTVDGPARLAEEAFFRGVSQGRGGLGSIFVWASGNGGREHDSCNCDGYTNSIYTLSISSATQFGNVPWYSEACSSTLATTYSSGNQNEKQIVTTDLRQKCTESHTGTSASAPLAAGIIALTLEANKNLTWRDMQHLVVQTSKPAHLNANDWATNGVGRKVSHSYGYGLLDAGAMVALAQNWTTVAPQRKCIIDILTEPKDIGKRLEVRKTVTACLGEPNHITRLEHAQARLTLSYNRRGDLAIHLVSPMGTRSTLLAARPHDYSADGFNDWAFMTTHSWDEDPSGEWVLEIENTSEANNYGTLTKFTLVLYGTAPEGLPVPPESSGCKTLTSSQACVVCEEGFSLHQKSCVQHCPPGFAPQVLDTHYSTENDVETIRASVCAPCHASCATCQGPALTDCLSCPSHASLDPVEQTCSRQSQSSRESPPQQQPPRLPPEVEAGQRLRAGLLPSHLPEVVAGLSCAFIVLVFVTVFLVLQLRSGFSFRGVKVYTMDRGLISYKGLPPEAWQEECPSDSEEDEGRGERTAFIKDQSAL

Question: With CAKMIGGHYVAGNASASA [HC624] as the sequence, how does the “furin cleavage Z-score” value (7.5 min) read?
Answer: -0.495 (inactive)

Question: And the “furin cleavage Z-score” value (15 min)?
Answer: -0.0648 (inactive)

Question: And the “furin cleavage Z-score” value (30 min)?
Answer: -0.0572 (inactive)

Question: CACGSVFLVGAGNASASA [HC301] was tested. Which “furin cleavage Z-score” value (7.5 min) did it give?
Answer: -1.62 (inactive)

Question: And the “furin cleavage Z-score” value (15 min)?
Answer: -1.91 (inactive)

Question: And the “furin cleavage Z-score” value (30 min)?
Answer: -1.35 (inactive)

Question: How did the “furin cleavage Z-score” value (7.5 min) turn out when CAEVVTSTWIAGNASASA [HC2244] was run?
Answer: 0.57 (inactive)

Question: What about the “furin cleavage Z-score” value (15 min) of the same sequence?
Answer: 0.293 (inactive)

Question: And the “furin cleavage Z-score” value (30 min)?
Answer: 0.802 (inactive)

Question: Which “furin cleavage Z-score” value (7.5 min) does the source give for CAEQPCHRPSAGNASASA [HC2342] here?
Answer: -1.24 (inactive)

Question: What about the “furin cleavage Z-score” value (15 min) of the same sequence?
Answer: 2.02

Question: And the “furin cleavage Z-score” value (30 min)?
Answer: -0.236 (inactive)

Question: For CAEREISVPAAGNASASA [HC1293], which “furin cleavage Z-score” value (7.5 min) is on record?
Answer: -0.452 (inactive)

Question: And the “furin cleavage Z-score” value (15 min)?
Answer: -1.55 (inactive)

Question: What about the “furin cleavage Z-score” value (30 min) of the same sequence?
Answer: -0.526 (inactive)

Question: Which “furin cleavage Z-score” value (7.5 min) does the source give for CAGQLDLSGWAGNASASA [HC1642] here?
Answer: -0.176 (inactive)

Question: What about the “furin cleavage Z-score” value (15 min) of the same sequence?
Answer: 0.869 (inactive)

Question: And the “furin cleavage Z-score” value (30 min)?
Answer: 0.13 (inactive)

Question: How did the “furin cleavage Z-score” value (7.5 min) turn out when CALRRRRKRYAGNASASA [FS-944] was run?
Answer: 11.8 (active)

Question: And the “furin cleavage Z-score” value (15 min)?
Answer: 14.5 (active)

Question: And the “furin cleavage Z-score” value (30 min)?
Answer: 10.2 (active)

Question: For CARRRRNKRYAGNASASA [FS-1403], which “furin cleavage Z-score” value (7.5 min) is on record?
Answer: 12.8 (active)

Question: And the “furin cleavage Z-score” value (15 min)?
Answer: 14.4 (active)

Question: What about the “furin cleavage Z-score” value (30 min) of the same sequence?
Answer: 10.6 (active)

Question: CAEETTPCSGAGNASASA [HC1972] was tested. Which “furin cleavage Z-score” value (7.5 min) did it give?
Answer: -1.3 (inactive)

Question: What about the “furin cleavage Z-score” value (15 min) of the same sequence?
Answer: -1.71 (inactive)

Question: What about the “furin cleavage Z-score” value (30 min) of the same sequence?
Answer: -0.823 (inactive)

Question: What does the source list for CATTPCSRSWAGNASASA [HC1893]?
Answer: furin cleavage Z-score (7.5 min): 0.791 (inactive); furin cleavage Z-score (15 min): 0.627 (inactive); furin cleavage Z-score (30 min): -0.432 (inactive)

Question: Which “furin cleavage Z-score” value (7.5 min) does the source give for CAPLRDWAHNAGNASASA [HC638] here?
Answer: 0.639 (inactive)

Question: And the “furin cleavage Z-score” value (15 min)?
Answer: 0.256 (inactive)

Question: What about the “furin cleavage Z-score” value (30 min) of the same sequence?
Answer: 0.786 (inactive)

Question: Which results are given for CASTPCSAHTAGNASASA [HC2578]?
Answer: furin cleavage Z-score (7.5 min): -0.678 (inactive); furin cleavage Z-score (15 min): -2.17 (inactive); furin cleavage Z-score (30 min): 0.0661 (inactive)

Question: For CARKVREAYLAGNASASA [FS-2427], which “furin cleavage Z-score” value (7.5 min) is on record?
Answer: 5.91 (active)

Question: And the “furin cleavage Z-score” value (15 min)?
Answer: 6.8 (active)

Question: And the “furin cleavage Z-score” value (30 min)?
Answer: 7.91 (active)

Question: How did the “furin cleavage Z-score” value (7.5 min) turn out when CARKIRIKGIAGNASASA [FS-2558] was run?
Answer: 0.0544 (inactive)

Question: And the “furin cleavage Z-score” value (15 min)?
Answer: -0.85 (inactive)

Question: What about the “furin cleavage Z-score” value (30 min) of the same sequence?
Answer: -1.75 (inactive)

Question: Which “furin cleavage Z-score” value (7.5 min) does the source give for CARHSRQVLLAGNASASA [FS-2947] here?
Answer: 0.717 (inactive)

Question: What about the “furin cleavage Z-score” value (15 min) of the same sequence?
Answer: 2.58

Question: And the “furin cleavage Z-score” value (30 min)?
Answer: 2.14

Question: With CARHSRKKRLAGNASASA [FS-1259] as the sequence, how does the “furin cleavage Z-score” value (7.5 min) read?
Answer: 8.52 (active)

Question: And the “furin cleavage Z-score” value (15 min)?
Answer: 11.2 (active)

Question: And the “furin cleavage Z-score” value (30 min)?
Answer: 9.02 (active)

Question: For CARKMRLGDAAGNASASA [FS-1728], which “furin cleavage Z-score” value (7.5 min) is on record?
Answer: 0.749 (inactive)

Question: What about the “furin cleavage Z-score” value (15 min) of the same sequence?
Answer: 0.395 (inactive)

Question: And the “furin cleavage Z-score” value (30 min)?
Answer: -0.759 (inactive)

Question: Which results are given for CARKIRKKRLAGNASASA [FS-84]?
Answer: furin cleavage Z-score (7.5 min): 9.24 (active); furin cleavage Z-score (15 min): 9.01 (active); furin cleavage Z-score (30 min): 7.01 (active)

Question: CARHSRSQGAAGNASASA [FS-2948] was tested. Which “furin cleavage Z-score” value (7.5 min) did it give?
Answer: -0.651 (inactive)

Question: What about the “furin cleavage Z-score” value (15 min) of the same sequence?
Answer: 0.879 (inactive)

Question: And the “furin cleavage Z-score” value (30 min)?
Answer: -0.497 (inactive)

Question: Which “furin cleavage Z-score” value (7.5 min) does the source give for CARKMRPARLAGNASASA [FS-1260] here?
Answer: 3.41

Question: And the “furin cleavage Z-score” value (15 min)?
Answer: 4.23 (active)

Question: And the “furin cleavage Z-score” value (30 min)?
Answer: 4.92 (active)

Question: For CARKVRDKISAGNASASA [FS-1961], which “furin cleavage Z-score” value (7.5 min) is on record?
Answer: -0.364 (inactive)

Question: What about the “furin cleavage Z-score” value (15 min) of the same sequence?
Answer: -1.5 (inactive)

Question: And the “furin cleavage Z-score” value (30 min)?
Answer: 1.37

Question: What does the source list for CAFFCFAWYLAGNASASA [HC546]?
Answer: furin cleavage Z-score (7.5 min): -1.2 (inactive); furin cleavage Z-score (15 min): -0.615 (inactive); furin cleavage Z-score (30 min): -0.815 (inactive)

Question: With CAELIEANLLAGNASASA [HC1273] as the sequence, how does the “furin cleavage Z-score” value (7.5 min) read?
Answer: -1.11 (inactive)

Question: And the “furin cleavage Z-score” value (15 min)?
Answer: -1.92 (inactive)

Question: What about the “furin cleavage Z-score” value (30 min) of the same sequence?
Answer: 0.0877 (inactive)

Question: How did the “furin cleavage Z-score” value (7.5 min) turn out when CARYSRSSAAAGNASASA [FS-1811] was run?
Answer: 1.3

Question: What about the “furin cleavage Z-score” value (15 min) of the same sequence?
Answer: 1.43

Question: What about the “furin cleavage Z-score” value (30 min) of the same sequence?
Answer: 0.767 (inactive)

Question: Which “furin cleavage Z-score” value (7.5 min) does the source give for CARWGRFLLQAGNASASA [FS-3128] here?
Answer: 0.358 (inactive)

Question: What about the “furin cleavage Z-score” value (15 min) of the same sequence?
Answer: 1.41

Question: And the “furin cleavage Z-score” value (30 min)?
Answer: 0.253 (inactive)

Question: With CARVVRELLQAGNASASA [FS-1805] as the sequence, how does the “furin cleavage Z-score” value (7.5 min) read?
Answer: 5.28 (active)

Question: And the “furin cleavage Z-score” value (15 min)?
Answer: 8.9 (active)

Question: And the “furin cleavage Z-score” value (30 min)?
Answer: 7.51 (active)

Question: Which results are given for CARAARSLLQAGNASASA [FS-1679]?
Answer: furin cleavage Z-score (7.5 min): 1.57; furin cleavage Z-score (15 min): 0.802 (inactive); furin cleavage Z-score (30 min): 5.01 (active)

Question: With CAWLAGLFYHAGNASASA [HC379] as the sequence, how does the “furin cleavage Z-score” value (7.5 min) read?
Answer: -1.56 (inactive)

Question: And the “furin cleavage Z-score” value (15 min)?
Answer: -0.299 (inactive)

Question: And the “furin cleavage Z-score” value (30 min)?
Answer: -1.72 (inactive)

Question: CAPLEVIKGGAGNASASA [HC851] was tested. Which “furin cleavage Z-score” value (7.5 min) did it give?
Answer: 1.06

Question: And the “furin cleavage Z-score” value (15 min)?
Answer: 0.444 (inactive)

Question: And the “furin cleavage Z-score” value (30 min)?
Answer: 0.579 (inactive)

Question: What does the source list for CACHCGAEITAGNASASA [HC1175]?
Answer: furin cleavage Z-score (7.5 min): -0.983 (inactive); furin cleavage Z-score (15 min): -1.4 (inactive); furin cleavage Z-score (30 min): -0.977 (inactive)

Question: CALAARRRRSAGNASASA [FS-264] was tested. Which “furin cleavage Z-score” value (7.5 min) did it give?
Answer: 10.9 (active)

Question: What about the “furin cleavage Z-score” value (15 min) of the same sequence?
Answer: 11 (active)

Question: What about the “furin cleavage Z-score” value (30 min) of the same sequence?
Answer: 8.11 (active)

Question: For CALAARGARLAGNASASA [FS-682], which “furin cleavage Z-score” value (7.5 min) is on record?
Answer: -1.17 (inactive)

Question: And the “furin cleavage Z-score” value (15 min)?
Answer: 0.199 (inactive)

Question: And the “furin cleavage Z-score” value (30 min)?
Answer: 0.619 (inactive)

Question: For CAVFKRRRRSAGNASASA [FS-1101], which “furin cleavage Z-score” value (7.5 min) is on record?
Answer: 12.7 (active)

Question: And the “furin cleavage Z-score” value (15 min)?
Answer: 11.3 (active)

Question: And the “furin cleavage Z-score” value (30 min)?
Answer: 8.61 (active)

Question: How did the “furin cleavage Z-score” value (7.5 min) turn out when CATALRRARSAGNASASA [FS-200] was run?
Answer: 1.48

Question: And the “furin cleavage Z-score” value (15 min)?
Answer: 0.619 (inactive)

Question: What about the “furin cleavage Z-score” value (30 min) of the same sequence?
Answer: 0.983 (inactive)

Question: Which results are given for CATAQRRRRSAGNASASA [FS-877]?
Answer: furin cleavage Z-score (7.5 min): 8.41 (active); furin cleavage Z-score (15 min): 7.47 (active); furin cleavage Z-score (30 min): 6.08 (active)

Question: How did the “furin cleavage Z-score” value (7.5 min) turn out when CAPAARFKKFAGNASASA [FS-367] was run?
Answer: -0.438 (inactive)

Question: And the “furin cleavage Z-score” value (15 min)?
Answer: -0.599 (inactive)

Question: And the “furin cleavage Z-score” value (30 min)?
Answer: -0.45 (inactive)

Question: How did the “furin cleavage Z-score” value (7.5 min) turn out when CAPAARRRRSAGNASASA [FS-1146] was run?
Answer: 11.4 (active)

Question: And the “furin cleavage Z-score” value (15 min)?
Answer: 10.2 (active)

Question: What about the “furin cleavage Z-score” value (30 min) of the same sequence?
Answer: 8.82 (active)

Question: Which “furin cleavage Z-score” value (7.5 min) does the source give for CAELEVVTSTAGNASASA [HC2272] here?
Answer: -0.698 (inactive)

Question: What about the “furin cleavage Z-score” value (15 min) of the same sequence?
Answer: -0.669 (inactive)

Question: And the “furin cleavage Z-score” value (30 min)?
Answer: -1.12 (inactive)

Question: For CAYEMEECSQAGNASASA [HC1789], which “furin cleavage Z-score” value (7.5 min) is on record?
Answer: 0.403 (inactive)

Question: What about the “furin cleavage Z-score” value (15 min) of the same sequence?
Answer: -0.566 (inactive)

Question: And the “furin cleavage Z-score” value (30 min)?
Answer: 1.37

Question: How did the “furin cleavage Z-score” value (7.5 min) turn out when CANLLPAILSAGNASASA [HC1101] was run?
Answer: -0.111 (inactive)

Question: What about the “furin cleavage Z-score” value (15 min) of the same sequence?
Answer: 0.993 (inactive)

Question: What about the “furin cleavage Z-score” value (30 min) of the same sequence?
Answer: -0.0781 (inactive)

Question: With CANWSPTTALAGNASASA [HC323] as the sequence, how does the “furin cleavage Z-score” value (7.5 min) read?
Answer: -0.0824 (inactive)

Question: What about the “furin cleavage Z-score” value (15 min) of the same sequence?
Answer: -0.415 (inactive)

Question: And the “furin cleavage Z-score” value (30 min)?
Answer: -0.513 (inactive)

Question: For CAAQLLRIPQAGNASASA [HC328], which “furin cleavage Z-score” value (7.5 min) is on record?
Answer: -1 (inactive)

Question: What about the “furin cleavage Z-score” value (15 min) of the same sequence?
Answer: 1.5

Question: What about the “furin cleavage Z-score” value (30 min) of the same sequence?
Answer: 0.847 (inactive)

Question: Which results are given for CAMEECSTHLAGNASASA [HC1738]?
Answer: furin cleavage Z-score (7.5 min): 0.958 (inactive); furin cleavage Z-score (15 min): 0.401 (inactive); furin cleavage Z-score (30 min): 0.22 (inactive)
